The structures appear in SMILES notation. Where “and” joins values, the source holds several entries; their conditions need not be identical. Equal values may be shown once. Results filed as inconclusive are left out. The source holds several records for some structures; these can differ, active in one and inactive in another. Calls of active or inactive are those of the source. Rule for the calls, unless noted: active = hit-call score of the fitted dose curve at least 0.9, where 1 is the maximum; inactive = score below 0.9.

For assay [1], the target named is Hepatocyte nuclear factor 4-alpha (Homo sapiens) (UniProt P41235). In words: ATG_HNF4a_TRANS: Attagene TRANS-FACTORIAL HepG2 Assay for human Hepatocyte Nuclear Factor 4 alpha (HNF4a) (AID 2282982; active = hit-call score of the fitted dose curve at least 0.9, where 1 is the maximum). The following applies: HepG2 HNF4a transactivation reporter, mRNA readout. In outline: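 Using HepG2 liver cells transfected with GAL4-UAS reporter units, chemical-induced mRNA increases were assessed after 24 hours. Fluorescent RT-PCR fragments were separated by capillary electrophoresis and compared with DMSO negative controls.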

Assay [2] in a line: ATG_M_06_TRANS: Attagene TRANS-FACTORIAL HepG2 Assay for M06 Transcription Factor (Internal Marker) (AID 2282983; active = hit-call score of the fitted dose curve at least 0.9, where 1 is the maximum). The note with it: HepG2 Attagene TRANS M06 internal marker reporter. In outline: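 Background control endpoint: reporter mRNA from transiently transfected HepG2 after 24 h dosing, detected by RT-PCR with capillary electrophoresis fluorescence. Analysed for gain versus DMSO.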

Assay [3] is described as follows: ATG_M_32_TRANS: Attagene TRANS-FACTORIAL HepG2 Assay for M32 Transcription Factor (Internal Marker) (AID 2282984; active = hit-call score of the fitted dose curve at least 0.9, where 1 is the maximum;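 note: transcript level of a background control reporter unit measured by RT-PCR and capillary electrophoresis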). The note with it: HepG2 Attagene TRANS M32 internal marker reporter. In outline:
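Fluorescence-detected mRNA induction, HepG2 liver cells, 24 h after dosing. Multiple GAL4-UAS reporter units introduced by transient transfection; background-control endpoint analysed for gain of signal against DMSO.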

Assay [4] has as its target Nuclear receptor subfamily 4 group A member 2 (Homo sapiens) (UniProt P43354). In words: ATG_NURR1_TRANS: Attagene TRANS-FACTORIAL HepG2 Assay for human Nuclear Receptor Related Protein 1 (NURR1) (AID 2282985; active = hit-call score of the fitted dose curve at least 0.9, where 1 is the maximum). The following applies: HepG2 Attagene TRANS reporter, mRNA readout. In outline: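 Chimeric NR-Gal4 proteins were expressed in human HepG2 cells bearing GAL4-UAS reporter units, and induced reporter mRNA was quantified 24 h post-dosing by RT-PCR and capillary electrophoresis.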

Assay [5] has as its target Transcriptional activator Myb (Homo sapiens) (UniProt P10242). In words: ATG_Myb_CIS: Attagene CIS-FACTORIAL HepG2 Assay for human Myeloblastosis (Myb) Proto-Oncogene Transcription Factor (AID 2282986). The following applies: HepG2 Attagene CIS-FACTORIAL Myb reporter transcription; actives raise or lower the signal. In outline:
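Reporter mRNA is quantified by RT-PCR and capillary electrophoresis 24 h after dosing HepG2 cells transfected with cis-regulated reporter units, which track endogenous transcription factor activity. Gain and loss of signal are fitted versus DMSO baseline.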

Assay [6] addresses Nuclear respiratory factor 1 (Homo sapiens) (UniProt Q16656). In words: ATG_NRF1_CIS: Attagene CIS-FACTORIAL HepG2 Assay for human Nuclear Respiratory Factor 1 (NRF1) Orphan Gene (AID 2282987). The note with it: HepG2 NRF1 cis-element reporter, Attagene multiplex; actives raise or lower the signal. In outline: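 Endogenous NRF1-driven reporter transcription in transfected HepG2 cells after 24 h treatment. Readout: RT-PCR products, 6-FAM labelled and resolved by capillary electrophoresis; changes fitted both directions relative to DMSO.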

The nature of assay [7]: ATG_NFI_CIS: Attagene CIS-FACTORIAL HepG2 Assay for human Nuclear Factor I (NFI) (AID 2282989). The note with it: HepG2 cis-regulatory reporter, NFI response element transcription; actives raise or lower the signal. In a few lines:
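HepG2, transient MRTU, 24 h exposure; RNA→cDNA→PCR→FAM label→HpaI→CE fluorescence. Bidirectional fit, DMSO = baseline.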

For assay [8], the target named is Myc proto-oncogene protein (Homo sapiens) (UniProt P01106). In words: ATG_Myc_CIS: Attagene CIS-FACTORIAL HepG2 Assay for human Myelocytomatosis (Myc) Proto-Oncogene Transcription Factor (AID 2282990). The following applies: HepG2, Attagene cis-reporter transcription factor activity; actives raise or lower the signal. In outline:
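DMSO-normalised, bidirectionally fitted reporter mRNA signal. HepG2 cells transfected with cis reporter constructs, treated 24 h; transcripts detected by RT-PCR, 6-FAM primer extension and CE.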

A short description of assay [9]: ATG_NF_kB_CIS: Attagene CIS-FACTORIAL HepG2 Assay for human Nuclear Factor Kappa B (NF-kB) (AID 2282991). The note with it: HepG2 Attagene cis-factorial NF-kB reporter mRNA; actives raise or lower the signal. In a few lines:
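Readout is reporter transcript level, gain or loss versus DMSO, measured 24 h post-dose via RT-PCR, fluorescent labelling and capillary electrophoresis. Human HepG2 liver cells carried transiently transfected CIS reporter constructs reflecting endogenous factors.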

Assay [10] in a line: ATG_NRF2_ARE_CIS: Attagene CIS-FACTORIAL HepG2 Assay for human Nuclear Factor Erythroid 2 Related Factor 2 (NFR2) response to Antioxidant Response Elements (ARE) (AID 2282992).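 For AC50: reporter mRNA level measured by RT-PCR and capillary electrophoresis fluorescence.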 The note with it: HepG2 Attagene ARE/NRF2 reporter, transcription factor activity; actives raise or lower the signal. In outline: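 Readout: reporter mRNA quantified by RT-PCR plus FAM-labelled primer extension, HpaI digestion and capillary electrophoresis, 24 h after dosing transfected HepG2 cells. Gain or loss of signal is fitted bidirectionally against DMSO baseline.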

Assay [11] deals with Cellular tumor antigen p53 (Homo sapiens) (UniProt P04637). In words: ATG_p53_CIS: Attagene CIS-FACTORIAL HepG2 Assay for human p53 Transcription Factor (AID 2282994). The note with it: HepG2 p53 cis-element reporter, Attagene mRNA; actives raise or lower the signal. In outline: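 Read-out: reporter mRNA by RT-PCR plus capillary electrophoresis with fluorescence detection. Human HepG2 liver cells carried transfected multi-reporter cis-element constructs, dosed 24 h. Gain or loss of signal fitted bidirectionally against DMSO control.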

Assay [12] can be described thus: BSK_3C_TissueFactor: BioMAP Diversity Plus: 3C Assay for Tissue Factor Biomarker Activity (AID 2282997). The note with it: BioMAP 3C HUVEC, tissue factor biomarker readout; actives raise or lower the signal. In outline:
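After a 24 h chemical exposure of primary human umbilical vein endothelial cells, Tissue Factor levels were quantified by ELISA.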

Assay [13] can be described thus: BSK_3C_uPAR: BioMAP Diversity Plus: 3C Assay for Urokinase-type plasminogen activator receptor (uPAR) Biomarker Activity (AID 2282998). The following applies: BioMAP 3C HUVEC, uPAR biomarker ELISA; actives raise or lower the signal. In outline:
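Dose primary human umbilical vein endothelial cells, incubate 24 h, measure cell-surface uPAR by ELISA, then fit the signal in both directions against the DMSO negative control.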

Assay [14] is described as follows: BSK_3C_VCAM1: BioMAP Diversity Plus: 3C Assay for Vascular cell adhesion molecule 1 (VCAM1) Biomarker Activity (AID 2282999). The note with it: BioMAP 3C HUVEC, VCAM1 ELISA, cytokine-stimulated; actives raise or lower the signal. In outline: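 Vascular primary endothelium (human umbilical vein) was exposed to chemicals and assayed 24 h later. VCAM-1 levels came from ELISA, with DMSO serving as baseline for bidirectional fitting.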

Assay [15] in a line: BSK_4H_Eotaxin3: BioMAP Diversity Plus: 4H Assay for Eotaxin 3 Biomarker Activity (AID 2283000). The following applies: primary human endothelial cells (HUVEC); actives raise or lower the signal. In a few lines: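 Chemicals were added to human umbilical vein endothelium cultures, and Eotaxin-3 was quantified by ELISA at 24 h. Values were derived by bidirectional fitting with DMSO serving as negative control and activity baseline.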

Assay [16] deals with human Peroxisome Proliferator-activated Receptor delta (PPARd), PPARD (gene 5467) (UniProt Q03181). In words: ATG_PPARd_TRANS: Attagene TRANS-FACTORIAL HepG2 Assay for human Peroxisome Proliferator-activated Receptor delta (PPARd) (AID 2283002; active = hit-call score of the fitted dose curve at least 0.9, where 1 is the maximum). In outline: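 Measured quantity: GAL4-UAS reporter transcript induction in HepG2 after 24 h chemical dosing, with NR-Gal4 chimeras supplied by transient transfection. Detection by RT-PCR and capillary electrophoresis; upward fit against DMSO.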

Assay [17] in a line: ATG_Oct_MLP_CIS: Attagene CIS-FACTORIAL HepG2 Assay for human Octamer-Binding Transcription Factor (Oct) (AID 2282993). The note with it: HepG2 Attagene cis-factorial Oct reporter, mRNA; actives raise or lower the signal. In a few lines: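 Multiplexed cis-reporter assay in human liver HepG2 cells, 24 h incubation. Reporter RNA amplified and labelled, then resolved by capillary electrophoresis; DMSO serves as negative control and baseline.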

For assay [18], the target named is human Peroxisome Proliferator-activated Receptor alpha (PPARa), PPARA (gene 5465) (UniProt Q07869). In words: ATG_PPARa_TRANS: Attagene TRANS-FACTORIAL HepG2 Assay for human Peroxisome Proliferator-activated Receptor alpha (PPARa) (AID 2283001; active = hit-call score of the fitted dose curve at least 0.9, where 1 is the maximum;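 for AC50: potency for gain of reporter signal over DMSO so agonist or activator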). In outline:
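Exposure: 24 h, transiently transfected HepG2 cells. Endpoint: GAL4-UAS reporter mRNA, RT-PCR with capillary electrophoresis fluorescence. Baseline: DMSO; increases fitted.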

Read-out in assay [19]: Intercellular Adhesion Molecule 1 (ICAM1), ICAM1 (gene 3383)
In words: BSK_3C_ICAM1: BioMAP Diversity Plus: 3C Assay for Intercellular Adhesion Molecule 1 (ICAM1) Biomarker Activity (AID 2283003). The note with it: primary human endothelial cells (HUVEC); actives raise or lower the signal. In outline: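 Using DMSO as baseline, bidirectional curve fitting was applied to ICAM-1 ELISA signals from HUVEC in the 3C system, measured 24 h after compound addition.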

Sequence of Hepatocyte nuclear factor 4-alpha (Homo sapiens) (P41235 whole entry, looked up, the tested form may be a part): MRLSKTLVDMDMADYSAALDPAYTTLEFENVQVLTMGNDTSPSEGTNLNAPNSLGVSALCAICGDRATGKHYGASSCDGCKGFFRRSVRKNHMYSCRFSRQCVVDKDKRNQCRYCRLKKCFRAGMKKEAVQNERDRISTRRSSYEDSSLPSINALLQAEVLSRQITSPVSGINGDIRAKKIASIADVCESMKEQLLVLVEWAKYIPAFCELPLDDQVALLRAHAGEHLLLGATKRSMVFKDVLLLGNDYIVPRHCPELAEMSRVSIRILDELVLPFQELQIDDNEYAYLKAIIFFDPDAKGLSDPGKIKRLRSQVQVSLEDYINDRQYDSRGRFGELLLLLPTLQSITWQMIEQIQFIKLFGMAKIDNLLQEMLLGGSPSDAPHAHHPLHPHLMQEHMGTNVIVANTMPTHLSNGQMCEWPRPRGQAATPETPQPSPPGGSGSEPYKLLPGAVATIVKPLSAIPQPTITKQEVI
Sequence of Nuclear receptor subfamily 4 group A member 2 (Homo sapiens) (P43354 whole entry, looked up, the tested form may be a part): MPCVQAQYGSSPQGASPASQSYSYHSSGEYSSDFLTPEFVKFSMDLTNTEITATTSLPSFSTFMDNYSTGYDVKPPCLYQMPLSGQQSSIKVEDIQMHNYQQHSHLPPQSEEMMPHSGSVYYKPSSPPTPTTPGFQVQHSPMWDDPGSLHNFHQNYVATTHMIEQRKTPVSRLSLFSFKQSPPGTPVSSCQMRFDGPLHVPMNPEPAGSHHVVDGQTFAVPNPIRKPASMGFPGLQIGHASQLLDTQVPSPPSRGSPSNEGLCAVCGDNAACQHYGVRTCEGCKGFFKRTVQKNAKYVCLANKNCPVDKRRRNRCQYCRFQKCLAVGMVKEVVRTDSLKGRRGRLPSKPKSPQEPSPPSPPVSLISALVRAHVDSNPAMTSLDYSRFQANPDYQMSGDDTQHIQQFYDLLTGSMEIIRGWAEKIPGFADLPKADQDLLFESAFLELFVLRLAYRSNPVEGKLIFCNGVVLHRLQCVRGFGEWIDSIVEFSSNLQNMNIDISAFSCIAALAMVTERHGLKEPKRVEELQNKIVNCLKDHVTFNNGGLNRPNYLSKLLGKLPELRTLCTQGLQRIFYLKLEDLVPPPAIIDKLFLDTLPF
Sequence of human Peroxisome Proliferator-activated Receptor alpha (PPARa), PPARA (gene 5465) (Q07869 whole entry, looked up, the tested form may be a part): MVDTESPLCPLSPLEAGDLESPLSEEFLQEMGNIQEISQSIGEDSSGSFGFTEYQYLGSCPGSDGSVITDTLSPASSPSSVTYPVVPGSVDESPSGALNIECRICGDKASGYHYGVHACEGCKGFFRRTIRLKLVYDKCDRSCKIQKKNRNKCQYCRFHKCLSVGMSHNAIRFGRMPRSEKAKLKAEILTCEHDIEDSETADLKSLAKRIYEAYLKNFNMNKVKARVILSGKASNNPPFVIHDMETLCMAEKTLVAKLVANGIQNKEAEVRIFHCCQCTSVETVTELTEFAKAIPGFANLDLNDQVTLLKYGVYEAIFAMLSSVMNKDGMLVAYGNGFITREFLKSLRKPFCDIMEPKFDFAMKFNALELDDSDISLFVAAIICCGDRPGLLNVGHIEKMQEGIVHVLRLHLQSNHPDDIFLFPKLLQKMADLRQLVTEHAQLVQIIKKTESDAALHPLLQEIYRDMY
Sequence of human Peroxisome Proliferator-activated Receptor delta (PPARd), PPARD (gene 5467) (Q03181 whole entry, looked up, the tested form may be a part): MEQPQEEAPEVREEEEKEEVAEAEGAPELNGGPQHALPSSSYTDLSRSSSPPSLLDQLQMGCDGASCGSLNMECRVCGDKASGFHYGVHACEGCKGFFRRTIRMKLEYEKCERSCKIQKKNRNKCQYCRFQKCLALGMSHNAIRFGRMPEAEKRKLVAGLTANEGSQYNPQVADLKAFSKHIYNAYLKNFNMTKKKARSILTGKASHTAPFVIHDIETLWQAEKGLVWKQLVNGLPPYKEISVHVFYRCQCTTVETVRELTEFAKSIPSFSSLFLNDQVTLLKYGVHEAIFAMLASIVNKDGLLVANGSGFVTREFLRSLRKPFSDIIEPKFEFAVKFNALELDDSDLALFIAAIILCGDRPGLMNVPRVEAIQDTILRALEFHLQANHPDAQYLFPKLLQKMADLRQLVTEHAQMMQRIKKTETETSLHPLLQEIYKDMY
Sequence of Myc proto-oncogene protein (Homo sapiens) (P01106 whole entry, looked up): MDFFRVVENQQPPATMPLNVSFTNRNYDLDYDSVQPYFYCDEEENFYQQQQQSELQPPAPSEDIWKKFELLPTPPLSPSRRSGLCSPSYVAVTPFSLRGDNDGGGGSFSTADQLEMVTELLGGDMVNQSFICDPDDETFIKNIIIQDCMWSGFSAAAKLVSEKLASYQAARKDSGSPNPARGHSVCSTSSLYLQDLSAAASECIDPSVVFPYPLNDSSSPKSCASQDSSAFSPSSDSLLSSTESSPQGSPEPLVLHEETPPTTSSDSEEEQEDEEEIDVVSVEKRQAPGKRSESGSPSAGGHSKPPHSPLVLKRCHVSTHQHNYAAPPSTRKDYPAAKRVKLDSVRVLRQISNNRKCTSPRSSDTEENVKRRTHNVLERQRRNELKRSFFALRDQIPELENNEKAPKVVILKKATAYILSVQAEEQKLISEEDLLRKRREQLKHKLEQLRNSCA
Sequence of Cellular tumor antigen p53 (Homo sapiens) (P04637 whole entry, looked up): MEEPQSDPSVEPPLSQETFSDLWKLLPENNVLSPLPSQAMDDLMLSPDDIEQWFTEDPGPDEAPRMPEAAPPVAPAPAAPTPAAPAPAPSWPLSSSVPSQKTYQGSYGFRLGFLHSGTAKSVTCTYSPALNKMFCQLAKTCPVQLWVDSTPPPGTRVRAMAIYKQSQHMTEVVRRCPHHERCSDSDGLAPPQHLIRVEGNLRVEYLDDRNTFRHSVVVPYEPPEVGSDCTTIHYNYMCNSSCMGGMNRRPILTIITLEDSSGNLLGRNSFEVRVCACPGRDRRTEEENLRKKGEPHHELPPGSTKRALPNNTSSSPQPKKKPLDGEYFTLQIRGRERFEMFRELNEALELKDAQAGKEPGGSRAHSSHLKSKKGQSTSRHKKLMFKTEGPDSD
Sequence of Nuclear respiratory factor 1 (Homo sapiens) (Q16656 whole entry, looked up): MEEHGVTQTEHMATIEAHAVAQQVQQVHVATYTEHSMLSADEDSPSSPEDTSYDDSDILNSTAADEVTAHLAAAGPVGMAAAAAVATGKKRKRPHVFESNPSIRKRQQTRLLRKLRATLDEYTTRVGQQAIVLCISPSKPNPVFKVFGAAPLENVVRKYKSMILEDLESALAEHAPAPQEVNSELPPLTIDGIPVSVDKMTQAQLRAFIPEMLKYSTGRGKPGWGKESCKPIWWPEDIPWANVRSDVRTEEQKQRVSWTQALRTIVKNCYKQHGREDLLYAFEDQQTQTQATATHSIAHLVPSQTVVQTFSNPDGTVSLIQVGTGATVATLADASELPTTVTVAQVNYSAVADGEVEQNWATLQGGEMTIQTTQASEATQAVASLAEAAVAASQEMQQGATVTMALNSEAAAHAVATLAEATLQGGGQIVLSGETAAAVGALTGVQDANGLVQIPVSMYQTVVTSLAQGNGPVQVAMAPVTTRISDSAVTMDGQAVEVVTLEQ
Sequence of Transcriptional activator Myb (Homo sapiens) (P10242 whole entry, looked up): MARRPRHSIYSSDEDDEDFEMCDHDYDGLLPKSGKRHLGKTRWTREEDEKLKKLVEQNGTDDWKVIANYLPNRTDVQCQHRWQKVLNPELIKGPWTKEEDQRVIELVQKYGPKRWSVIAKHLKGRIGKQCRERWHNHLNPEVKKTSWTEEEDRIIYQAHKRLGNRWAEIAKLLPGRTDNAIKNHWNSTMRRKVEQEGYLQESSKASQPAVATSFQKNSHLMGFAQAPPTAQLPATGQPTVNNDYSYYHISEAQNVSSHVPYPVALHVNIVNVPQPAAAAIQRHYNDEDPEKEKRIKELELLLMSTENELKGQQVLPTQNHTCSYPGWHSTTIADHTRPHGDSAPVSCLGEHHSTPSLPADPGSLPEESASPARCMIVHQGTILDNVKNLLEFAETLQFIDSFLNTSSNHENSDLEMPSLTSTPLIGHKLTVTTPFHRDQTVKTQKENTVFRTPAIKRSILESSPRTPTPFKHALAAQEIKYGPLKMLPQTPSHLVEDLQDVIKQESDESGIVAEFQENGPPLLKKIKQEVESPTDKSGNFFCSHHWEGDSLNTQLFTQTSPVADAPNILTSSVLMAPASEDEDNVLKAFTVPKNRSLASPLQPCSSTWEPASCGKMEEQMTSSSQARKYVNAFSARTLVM

Take `CC(C)(C)CC(C)(C)c1ccc(O)cc1`: the molecule was classed as inactive in assay [1], in assay [2], in assay [3], in [4], in assay [5] and in assay [6]. Besides, the call in assay [7], in [8], in [9], in assay [11] and in assay [16] was inactive. Moreover, the AC50 is 11 µM (active) [middle of 4 runs] in [10]; 16 µM (active) and 16.4 µM (active) in assay [11]; 7.99 µM (active) in [12]; 7.17 µM (active) in assay [13]; 6.92 µM (active) in assay [14]; 8.11 µM (active) in [15].

For `CCC(C)c1cccc(C(C)CC)c1O` (stereo unspecified), the result in assay [1], in assay [2], in assay [3], in assay [5], in [6] and in assay [7] was inactive. Besides, the result in assay [8], in assay [9], in [17], in assay [11] and in assay [16] was inactive. The AC50 in [4] is 33.4 µM (active).

Consider `CCc1ccccc1C`, for which the result in [1], in assay [2], in assay [3], in assay [5], in assay [6] and in assay [7] was inactive. Further, the result in assay [8], in assay [9], in assay [10], in assay [17], in assay [11] and in assay [18] was inactive. In addition, the molecule was called inactive in assay [16].

On to `CCCCCCCCc1ccc(O)cc1`, for which the molecule was called inactive in assay [1], in [2], in assay [3], in assay [4], in assay [5] and in assay [6]. For the same molecule, the molecule was called inactive in assay [7], in assay [8], in assay [9], in [17], in assay [11] and in [18]. Besides, the result in [16] was inactive. Further, the AC50 in assay [12] was 32.2 µM (active); in assay [13], 37.2 µM (active); in [14] it was 31.9 µM (active); in assay [15], 33.5 µM (active); in assay [18], 24.8 µM (active); in assay [19] it was 35.6 µM (active).

In the case of `COc1ccc(C=O)cc1OC`, the outcome in assay [1], in [2], in [3], in assay [4], in assay [5] and in assay [6] was inactive. Further, the result in assay [7], in assay [8], in [17], in assay [11] and in assay [18] was inactive.

Consider `Cc1cc(=O)[nH]o1`, for which the molecule was classed as inactive in assay [1], in assay [2], in [3], in assay [5], in assay [6] and in assay [7]. Further, the call in [8], in [9], in [10], in assay [17], in assay [11] and in assay [16] was inactive.

Regarding `C[C@@H]1C[C@@H]([C@H](O)CC2CC(=O)NC(=O)C2)C(=O)[C@@H](C)C1`, the call in assay [1], in assay [2], in assay [3], in assay [4], in assay [5] and in [6] was inactive. Moreover, the result in assay [7], in [8], in assay [17], in assay [11], in assay [18] and in [16] was inactive. Besides, the AC50 was 17.9 µM (active) [middle of 4 runs] in assay [9]; 24.1 µM (active) and 25.4 µM (active) in assay [17]; 1.24 µM (active) and 2.34 µM (active) and 1.67 µM (active) in [11]; 2.05 µM (active) in [12]; 5.3 µM (active) in assay [13]; 12.4 µM (active) in assay [14]. The concentration at half-maximal activity (AC50) in assay [15] is 9.12 µM (active).

For the molecule `ClCc1cccnc1`, the call in assay [1], in [2], in [3], in assay [4], in assay [5] and in assay [6] was inactive. The call in [8], in assay [9], in [11] and in assay [16] was inactive. In addition, the results for the AC50 in assay [7], in assay [10] and in assay [17] were 60.8 µM (active), 27.9 µM (active) and 50.9 µM (active), respectively.

These data come from PubChem BioAssay (EPA / NIEHS).
